The nature of assay [1]: qHTS assay for small molecules that induce genotoxicity in human embryonic kidney cells expressing luciferase-tagged ATAD5 (AID 651632). Further: nearly all actives have a fitted effect of over 15% in size. Further: potency means the concentration at half of the fitted maximal effect. In a few lines: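 Luminescent reporter readout, HEK293T ATAD5-luc line: 16 hr drug exposure (37C, 5% CO2) followed by Amplite, 30 min RT.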
The nature of assay [2]: qHTS assay for small molecule agonists of the p53 signaling pathway - cell viability (AID 651633; calls by dose curve;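 further: p53RE-bla HCT reporter cells with a stable beta-lactamase p53 reporter; series mostly up to about 83 µM; nearly all actives have a fitted effect of over 30% in size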). The procedure, abridged:
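p53RE-bla cells were treated with compound for 16 hours at 37 C. Cytotoxicity was then measured as CellTiter-Glo luminescence after 30 min at room temperature.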
(In general: qHTS replaces the single test concentration by a dilution series.)

The nature of assay [3]: qHTS assay for small molecules that induce genotoxicity in human embryonic kidney cells expressing luciferase-tagged ATAD5 - cell viability (AID 651634; calls by dose curve; further: nearly all actives have a fitted effect of over 25% in size). The procedure, abridged:
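Viability read: CellTiter-Fluor fluorescence, 30 min at 37C. Cells: HEK293T, luciferase-tagged ATAD5. Exposure: 15.5 hr, 37C, 5% CO2, compound or DMSO vehicle.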

Assay [4] in a line: qHTS assay for small molecule disruptors of the mitochondrial membrane potential - cell viability (AID 720634; calls by dose curve;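 further: human HepG2 liver cancer cells; series mostly up to about 83 µM; nearly all actives have a fitted effect of over 20% in size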). The procedure, abridged: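 HepG2, 1 hr compound, 37 C. ATP luminescence via CellTiter-Glo, 30 min RT, same well as m-MPI.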
Assay [5] in a line: qHTS assay for small molecule disruptors of the mitochondrial membrane potential (AID 720635). Further: potency means the concentration at half of the fitted maximal effect. The procedure, abridged: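 HepG2 cells exposed to compound 1 hr at 37C, then Mito-MPS dye 30 min. Ratio read of aggregate (540/590 nm) versus monomer (490/535 nm) fluorescence.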
Assay [6] in a line: qHTS assay to test for compound auto fluorescence at 590 nm (red) in HepG2 cells (AID 720674). The procedure, abridged: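 HepG2 cells, 2,000 per well in MEM with 10% FBS, attached overnight at 37 C, then got 23 nL compound or DMSO. After 1 hr at 37 C, 5% CO2, red fluorescence was read at 540/590 nm against Rose Bengal sodium as reference.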
The nature of assay [7]: qHTS assay to test for compound auto fluorescence at 535 nm (green) in HepG2 cells (AID 720675).
The nature of assay [8]: qHTS assay to test for compound auto fluorescence at 460 nm (blue) in HEK293 cells (AID 720678). In a few lines: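 Blue-channel (Ex/Em 405/460 nm) intensity measured in HEK293 cultures after overnight compound exposure at 37C; signal expressed relative to triamterene. Cells plated 2,000 per well in 10% dialyzed FBS medium and allowed 4-5 hr to attach.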
Assay [9] can be described thus: qHTS assay to test for compound auto fluorescence at 590 nm (red) in HEK293 cells (AID 720679). In a few lines:
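Red-channel autofluorescence (Ex/Em 540/590 nm; Rose Bengal sodium reference) was measured after overnight 37C, 5% CO2 exposure of attached HEK293 cells, 2,000 per well in medium with 10% dialyzed FBS.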

A number with no mark means an inactive call. Results filed as inconclusive are left out. The source made the active and inactive calls. Unless noted, the call rests on the fitted dose curve; in most records, active means well fitted curve in the direction sought with a large enough effect in the repeat runs; inconclusive means weak or mixed curves; inactive means no such curve, though single readings can be large; an effect the other way counts as inactive or inconclusive.
On the % scale 0 is the no-effect control and ±100 the full control effect.

`COC(=O)C(C)(C)C`: the Potency entry in assay [1], in assay [2], in [3], in assay [4], in assay [5] and in assay [8] was “inactive” in each case. In addition, the result in assay [6], in assay [7] and in [9] was inactive.
Consider `CCCCCCCCCCCCSCCOCCO`, for which the Potency result in assay [1], in [2], in assay [3], in assay [4], in assay [5] and in assay [8] was “inactive” throughout. The result in assay [6], in assay [7] and in assay [9] was inactive.
With `O=Cc1ccc([N+](=O)[O-])cc1`, the Potency result in assay [1], in [2], in assay [3], in assay [4], in assay [5] and in [8] was “inactive” throughout. Further, the molecule was classed as inactive in assay [6], in [7] and in [9].
In the case of `CC(C(=O)O)c1ccc2c(c1)Cc1cccnc1O2` (stereo not given), the Potency result in assay [1], in assay [2], in [3], in assay [4], in assay [5] and in assay [8] was “inactive” throughout. In addition, the call in assay [6], in [7] and in [9] was inactive.
With `CC(CN=Cc1ccccc1O)N=Cc1ccccc1O` (stereo not given), the Potency result in [1], in assay [2], in assay [3], in assay [4], in assay [5] and in assay [8] was “inactive” in each case. The result in assay [6], in assay [7] and in assay [9] was inactive.
For `O=C(c1ccc(Cl)cc1)c1ccc(Cl)cc1`, the Potency result in [1], in assay [2], in [4] and in assay [8] was “inactive” throughout. The molecule was classed as inactive in [6], in [7] and in assay [9].
With `O=C(N[C@@H](Cc1ccccc1)[C@@H](O)C(=O)N1C[C@@H](O)[C@@H](O)C1)c1cc2cc(Cl)ccc2[nH]1`, the Potency result in assay [1], in [2], in [3], in assay [4] and in assay [8] was “inactive” each time. Also, the molecule was called inactive in [6], in [7] and in assay [9].
Consider `OCCOc1cccc(OCCO)c1`, for which the Potency result in [1], in assay [2], in assay [4], in [5] and in assay [8] was “inactive” in each case. Moreover, the result in assay [6], in assay [7] and in assay [9] was inactive.
`c1ccc(CCNc2nc(-c3ccccc3)cs2)cc1`: the Potency in [1] was 3.35 µM (active); in assay [5], 10.6 µM (active). The Potency entry in assay [2], in assay [3] and in [8] was “inactive” each time. Further, the molecule was classed as inactive in assay [6], in [7] and in assay [9].
`Clc1cccc(C(c2ccc3nc[nH]c3c2)n2ccnc2)c1` (stereo not given): the Potency entry in [1], in assay [2], in [3], in assay [4] and in assay [8] was “inactive” throughout. The call in [6], in assay [7] and in [9] was inactive.
As to `CC(O)CN` (stereo not given), the Potency entry in assay [1], in assay [2], in assay [3], in [4] and in [8] was “inactive” throughout. Besides, the molecule was classed as inactive in assay [6], in assay [7] and in [9].
Consider `Cc1ccc(NC=O)c(C)c1`, for which the Potency entry in assay [1], in assay [2], in [3], in [4] and in assay [8] was “inactive” each time. In addition, the molecule was classed as inactive in assay [6], in assay [7] and in assay [9].
Consider `CCCN(C1CCN(C(=O)C2CCNCC2)CC1)[C@@H]1CCc2ccc(OC)cc2C1`, for which the Potency entry in assay [1], in assay [2], in assay [3], in [4] and in assay [8] was “inactive” in each case. Besides, the result in [6], in [7] and in assay [9] was inactive.
Regarding `C=CC(C)CCC=C(C)C` (stereo not given), the Potency entry in [1], in assay [2], in [3], in [4] and in [8] was “inactive” throughout. Moreover, the result in assay [6], in [7] and in [9] was inactive.
On to `O=C(O)c1ccccc1[N+](=O)[O-]`, for which the Potency result in assay [1], in [2], in assay [4] and in assay [8] was “inactive” in each case. The call in assay [6], in [7] and in [9] was inactive.
As for `C1=COCCC1`, the Potency entry in [1], in assay [2], in assay [3], in [4] and in assay [8] was “inactive” in each case. For the same molecule, the result in [6], in assay [7] and in assay [9] was inactive.
In the case of `O=C(OC1C[C@H]2CC[C@@H](C1)[N+]21CCCC1)C(O)(c1ccccc1)c1ccccc1` (stereo not given in full), the Potency result in [1], in assay [2], in [4], in assay [5] and in assay [8] was “inactive” each time. Besides, the call in [6], in assay [7] and in [9] was inactive.
Regarding `CC(=O)Oc1cccc2c1C(=O)c1c(OC(C)=O)cc(C(=O)O)cc1C2=O`, the Potency entry in assay [1], in assay [2], in assay [4] and in assay [8] was “inactive” each time. Besides, the Potency in assay [5] is 13.3 µM (active). In addition, the outcome in [6], in assay [7] and in [9] was inactive.
Regarding `CC(=O)OCC(=O)[C@@]1(O)CC[C@H]2[C@@H]3CCC4=CC(=O)C=C[C@]4(C)[C@@]3(F)[C@@H](O)C[C@@]21C`, the Potency result in assay [1], in assay [2], in assay [3] and in assay [4] was “inactive” each time. In addition, the fluorescence, relative to Rose Bengal in [6] was -0.399% [at 18.6 µM]. Also, the fluorescence, % of fluorescein control in [7] is 0.0333% [at 18.6 µM]. Moreover, the fluorescence, % of triamterene in [8] is 0.0056% [at 18.6 µM]. Moreover, in assay [9], the fluorescence, % of fluorescent control is 0.478% [at 18.6 µM].
Take `CC1(C)CC(O)CC(C)(C)N1[O]`: the Potency result in [1], in [2], in assay [3], in [4] and in assay [8] was “inactive” each time. In addition, the call in assay [6], in [7] and in assay [9] was inactive.
As for `O=C(O)c1ccc(O)c(O)c1`, the Potency result in [1], in assay [2], in assay [3], in assay [4] and in assay [8] was “inactive” in each case. The molecule was called inactive in [6], in assay [7] and in assay [9].
`CC1=C(C)C(=O)C(CCCCC#CCCCC#CCO)=C(C)C1=O`: the Potency entry in assay [1], in assay [2], in assay [3], in [4] and in [8] was “inactive” in each case. In addition, the outcome in [6], in [7] and in [9] was inactive.
Turning to `O=Cc1ccc(Cl)c([N+](=O)[O-])c1`, the Potency entry in assay [1], in [2], in [3], in assay [4] and in assay [8] was “inactive” throughout. For the same molecule, the call in assay [6], in assay [7] and in assay [9] was inactive.
As for `SCCOCCOCCS`, the Potency entry in assay [1], in [2], in [3], in [4] and in [8] was “inactive” throughout. The result in assay [6], in assay [7] and in assay [9] was inactive.

The values above are taken from PubChem BioAssay (Tox21).
